Compound activity from PubChem.
An excerpt weighted towards active compounds, which were near 4.5% of everything screened.
Gli-Sufu antag: Gli-Sufu pathway antagonists, primary screen, luciferase luminescence, Sufu-KO-LIGHT cells, uHTS; hit rate 0.74% among 340,000; inhibition, % at 5 µM; Sufu-KO-LIGHT fibroblasts, Gli luciferase reporter luminescence; AID 588413, 2011;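 active = inhibition above about 55%, limit read from the data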;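 note: 0% = DMSO-treated cells and 100% = wells with medium but no cells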
Mdm2 MdmX PPI: inhibitors of human Mdm2-MdmX association, primary screen, cell-based, luminescence, split luciferase, SaOS-2, uHTS; AID 485346, 2010; Protein Mdm4 (Homo sapiens) + E3 ubiquitin-protein ligase Mdm2 (Homo sapiens), …; SaOS-2 split-luciferase Mdm2/MdmX complementation; hit rate 3% among 330,000; inhibition, % at 8 µM;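 active = inhibition of at least 50% at 8 µM in the primary screen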
Target sequence (O15151 whole entry, looked up): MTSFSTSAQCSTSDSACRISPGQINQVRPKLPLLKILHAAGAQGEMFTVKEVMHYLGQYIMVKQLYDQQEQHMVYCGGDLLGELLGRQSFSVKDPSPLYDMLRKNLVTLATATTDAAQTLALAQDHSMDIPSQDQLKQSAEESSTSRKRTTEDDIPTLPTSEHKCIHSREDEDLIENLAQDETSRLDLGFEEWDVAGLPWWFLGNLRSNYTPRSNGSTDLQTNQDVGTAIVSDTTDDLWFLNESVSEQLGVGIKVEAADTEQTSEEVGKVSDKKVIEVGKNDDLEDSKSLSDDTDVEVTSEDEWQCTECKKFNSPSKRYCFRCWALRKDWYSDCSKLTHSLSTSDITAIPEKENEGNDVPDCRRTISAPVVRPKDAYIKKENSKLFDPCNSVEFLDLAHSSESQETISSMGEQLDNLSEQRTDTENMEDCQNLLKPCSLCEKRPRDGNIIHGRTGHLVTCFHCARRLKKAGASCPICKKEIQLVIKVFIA
Target sequence (Q00987 whole entry, looked up): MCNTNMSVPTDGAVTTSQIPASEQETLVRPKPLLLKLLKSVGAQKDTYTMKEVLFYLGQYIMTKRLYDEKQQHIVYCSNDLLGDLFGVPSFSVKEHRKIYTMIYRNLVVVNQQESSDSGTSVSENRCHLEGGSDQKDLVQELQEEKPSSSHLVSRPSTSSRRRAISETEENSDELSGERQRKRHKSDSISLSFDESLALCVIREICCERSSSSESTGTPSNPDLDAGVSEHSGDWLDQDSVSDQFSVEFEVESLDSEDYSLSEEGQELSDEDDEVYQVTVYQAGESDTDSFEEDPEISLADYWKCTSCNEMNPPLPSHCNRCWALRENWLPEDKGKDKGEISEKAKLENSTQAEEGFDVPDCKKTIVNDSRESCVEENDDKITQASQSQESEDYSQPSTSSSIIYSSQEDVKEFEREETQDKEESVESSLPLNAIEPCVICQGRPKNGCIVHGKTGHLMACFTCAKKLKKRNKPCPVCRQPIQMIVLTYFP
697 NFkB inh: inhibitors of PMA/ionomycin-induced NF-kB reporter, 697 cells, primary screen, B-cell NF-kB inhibitor project, cell-based, luminescence, uHTS. hit rate 0.33% among 330,000. 697 B-cell NF-kB luciferase reporter, 16 h. inhibition, % at 4 µM; in the data active = inhibition above about 35%
CSC inhib: cancer stem cell viability inhibitors, primary screen, luminescence; inhibition, % at 7.5 µM; AID 2717, 2010; hit rate 1.1% among 300,000; cancer stem cell-like cells viability; in the data active = inhibition above about 75%; tested in HMLE shEcad cells
aSyn 5UTR inh: MLPCN primary screen, SNCA 5' untranslated region; alpha-synuclein 5'UTR reporter, inhibitor activity; inhibition, % (tested at 7.5 µM); hit rate 0.82% among 300,000; in the data active = inhibition above about 60%;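 note: H4 neuroglioblastoma cells stably carrying SNCA 5'UTR luciferase fusion; 0% = DMSO wells and 100% = positive control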
Jurkat NFkB inh: inhibitors of induced NF-kB luciferase reporter, primary screen, TCR NF-kB activation inhibitor project, cell-based, luminescence, uHTS. AID 435003, 2010. inhibition, % at 4 µM. hit rate 0.53% among 330,000. Jurkat, PMA/ionomycin-induced NF-kB luciferase reporter; in the data active = inhibition above about 50%
Mdm2-MdmX conf: Mdm2-MdmX complex disruptors, retested hits, confirmation, luminescence, single concentration. shares compounds with Mdm2 MdmX PPI. Mdm2-MdmX binding, luminescent assay. inhibition, % at 8 µM. hit rate 55% among 10,000. AID 489028, 2010; in the data active = inhibition above about 40%
Full FLuc ctr: full-length luciferase signal inhibition, confirmation, counter-screen for Mdm2/MdmX interaction inhibitor project, cell-based, single concentration, SaOS-2; AID 504607, 2011; hit rate 77% among 6,200; shares compounds with Mdm2 MdmX PPI; inhibition, % at 8 µM; SaOS-2 full-length luciferase counterscreen, luminescence;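 active = mean inhibition at 8 µM reaching about 37%, which flags the compound as non-specific, limit read from the data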;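 note: p53-null SaOS-2 cells with luciferase driven by a doxycycline-inducible promoter; compound on cells about two nights before reading with doxycycline added after day one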
* marks the source's active call; other numbers are inactive results; ? = inconclusive; nt = not tested or not shown.

SMILES | Gli-Sufu antag | Mdm2 MdmX PPI | 697 NFkB inh | CSC inhib | aSyn 5UTR inh | Jurkat NFkB inh | Mdm2-MdmX conf | Full FLuc ctr
COc1ccc(C2NN=C(c3ccc(C)cc3)S2)cc1 (centres undefined) | -75.6 | nt | nt | -7.7 | -171.8 | nt | nt | nt
Cc1ccc(Cl)cc1N1CCN(C(=O)c2cc3c(=O)n(C)c4ccccc4c3n2C)CC1 | 6.8 | 97.6* | -21.8 | 17.7 | 33.3 | 10.4 | 86.2* | 66.9*
CCn1cc(C(=O)NCCCN2CC(C)CC(C)C2)c(=O)c2cc(S(=O)(=O)N(C)C3CCCCC3)ccc21 (centres undefined) | 36.4 | 51.7* | -38.6 | -5.7 | -16.8 | 32.9 | 37.2 | 60.1*
Cc1cccc(NC(=O)c2nc[nH]c2C(=O)NCCCCCCNC(=O)c2[nH]cnc2C(=O)Nc2cccc(C)c2)c1 | -3.4 | 70.7* | 6.4 | 37.6 | nt | 0.1 | -21.7 | nt
COC(=O)CCCC(=O)Nc1c(F)c(F)c(F)c(F)c1F | -15.3 | -0.9 | 3.6 | -12.4 | 6.9 | 4.2 | nt | nt
O=C(CSc1nc2ccccc2c(=O)n1-c1ccc(F)cc1)NC1CCS(=O)(=O)C1 (centres undefined) | -6.7 | 17.4 | 0.0 | nt | nt | -19.3 | nt | nt
C/C(=N\NC(=O)c1ccoc1C)c1ccc(Cl)s1 | -21.7 | -22.8 | -7.6 | -1.4 | -43.5 | -17.3 | nt | nt
Cn1nnnc1Sc1ncnc2scc(-c3ccsc3)c12 | 37.1 | 99.6* | -89.0 | nt | nt | -12.6 | 85.3* | 52.7*
O=C(Cc1cccc2ccccc12)Nc1nc2ccccc2[nH]1 | 8.6 | 21.1 | 5.3 | 3.0 | -6.1 | -7.1 | nt | nt
CCOc1ccc(-n2c(N)c(C(=O)NCc3ccco3)c3nc4ccccc4nc32)cc1 | -16.6 | 24.3 | -9.2 | 5.4 | 11.0 | 13.3 | nt | nt
CCN1C(=O)[C@@H]2[C@@H](c3ccc(-c4ccc(Cl)c(Cl)c4)c(OC)c3)N3CCC[C@@]3(C(=O)OC)[C@@H]2C1=O | 8.9 | 67.3* | -30.2 | 26.6 | nt | -76.5 | 23.1 | nt
COC(=O)[C@@]12CCCCN1[C@H](c1ccc(-c3ccc(Cl)c(Cl)c3)c(OC)c1)[C@H]1C(=O)N(C)C(=O)[C@H]12 | -5.0 | 65.3* | 16.1 | nt | nt | -13.9 | 41.8* | 44.2*
Cc1cccc(NC(=O)c2sc(C)nc2C)c1 | -29.9 | -11.6 | -2.7 | 6.5 | -57.8 | -37.0 | nt | nt
O=C(C[n+]1cc(-c2ccc(Cl)cc2)n2c1CCCCC2)c1ccccc1 | 25.3 | -9.7 | -20.8 | 4.0 | -44.3 | -7.0 | nt | nt
COc1ccc(F)cc1C(=O)C1CCCN(Cc2c[nH]c3ccccc23)C1 (centres undefined) | -17.8 | 52.8* | -2.0 | 7.4 | -14.8 | 11.2 | 27.4 | nt
Cc1cccc(Oc2sc(C(=O)c3ccccc3)c(N)c2C#N)c1 | -3.7 | 58.1* | -10.7 | 20.4 | 4.6 | 9.9 | 33.2 | 42.0*
COc1ccc2c(c1)OC[C@H]1[C@H]2N2C(=O)c3cc(OC)c(OC)cc3NC(=O)[C@@]2(C)[C@H]1c1ccccc1 | 14.7 | 57.8* | -10.2 | 3.6 | nt | 37.0 | 34.8 | nt
COC1Cc2ccccc2N(C(N)=O)c2ccccc21 (centres undefined) | -5.9 | 6.2 | 12.7 | 5.9 | 13.8 | 12.3 | nt | nt
CCOc1ccc(S(=O)(=O)N(CC)CC(=O)NCc2cccnc2)cc1 | -7.6 | 6.2 | -6.7 | 5.7 | 0.0 | -15.5 | nt | nt
COc1cc(NC(=O)C(C)Oc2ccccc2)cc(OC)c1 (centres undefined) | -10.0 | 10.0 | 15.5 | -3.2 | -0.8 | 16.5 | nt | nt
COc1cc(C2NCC(c3ccc(Cl)cc3Cl)c3c2[nH]c2ccccc32)cc(OC)c1OC (centres undefined) | 8.1 | 61.1* | -3.6 | 80.6* | 14.4 | 7.8 | 9.6 | nt
CC(C)C[C@@H](CO)N(Cc1ccccc1)S(=O)(=O)N(Cc1ccccc1)[C@@H](CO)CC(C)C | 0.1 | 82.6* | -2.5 | 125.6* | nt | 9.2 | -20.3 | nt
CC(=O)Nc1ccc(NC(=O)c2nc(S(=O)(=O)Cc3ccccc3)ncc2Cl)cc1 | 5.3 | 45.9 | -130.7 | 1.4 | 1.9 | 8.5 | nt | nt
O=C(Nc1nc(-c2ccc(F)c(F)c2)cs1)Nc1ccc(F)cc1F | 3.2 | 83.0* | -18.1 | 9.3 | -49.3 | -2.3 | 62.4* | 14.7
COC(=O)N1C(=O)[C@@](CC(C)C)(c2ccccc2)N1C(=O)OC | nt | 51.0* | 1.9 | 37.9 | 8.4 | -12.5 | 13.6 | nt
SMILES | Gli-Sufu antag | Mdm2 MdmX PPI | 697 NFkB inh | CSC inhib | aSyn 5UTR inh | Jurkat NFkB inh | Mdm2-MdmX conf | Full FLuc ctr
CC1(C)CC(=O)C2=C(C1)N=C1c3ccccc3C(=O)C1C2c1ccc(Cl)cc1 (centres undefined) | 2.8 | 56.3* | -32.2 | 27.4 | -1.3 | -3.8 | 13.7 | nt
CCOc1ccccc1NC(=O)c1cc(C(=O)c2cc(Br)ccc2O)coc1=N | 4.2 | 55.0* | 16.2 | -4.9 | 11.5 | 3.5 | 59.9* | 69.4*
CCCOc1ccc(N2C(=O)CC(SC(=N)N3N=C(c4ccccc4)CC3c3ccccc3)C2=O)cc1 (centres undefined) | 3.3 | 60.3* | -27.4 | -9.3 | -0.1 | 5.5 | 39.6 | 76.7*
Oc1ccc(C[C@@H]2CNCCN2CCCCC2CCCCC2)cc1 | 2.0 | 56.5* | 17.9 | 44.7 | -29.0 | 2.2 | 16.5 | nt
O=C(Cn1cncn1)NCCCc1ccccc1 | 2.5 | -5.5 | -6.9 | -7.1 | 6.7 | -2.3 | nt | nt
CC1(C)C2CC[C@]3(C)C(CC=C4[C@@H]5C[C@@](C)(CO)[C@@H](O)C[C@]5(C(=O)O)CC[C@]43C)[C@@]2(C)CC[C@@H]1O (some centres undefined) | -2.0 | -5.6 | -2.7 | -12.9 | -23.1 | 9.8 | nt | nt
COc1cc(NC(=O)C2=C(N3CCOCC3)/C(=C\c3ccc(N(C)C)cc3)CCC2)cc(OC)c1OC | -1.9 | 59.9* | -79.2 | 87.1* | 21.4 | 42.4 | 47.4* | 86.8*
Cn1c(=O)cc(SCC(=O)N2CCN(Cc3ccc4c(c3)OCO4)CC2)c2ccccc21 | 12.7 | 23.4 | 11.7 | -12.9 | -10.2 | 0.7 | nt | nt
CS(=O)(=O)c1ccc(C(=O)OCC(=O)NC(=O)C2COc3ccccc3O2)cc1[N+](=O)[O-] (centres undefined) | 3.9 | 51.1* | 12.4 | 10.6 | nt | 1.8 | 25.9 | nt
COc1cc2c(cc1NC(=S)Nc1cccc3ccccc13)oc1ccccc12 | -25.8 | -13.6 | -11.9 | -1.6 | -27.1 | 3.4 | nt | nt
Cc1ccc(-c2c[n+](CC(=O)N3c4ccccc4Sc4ccccc43)c3n2CCC3)cc1 | 42.9 | 20.1 | -27.9 | -6.4 | 7.7 | 11.7 | nt | nt
CCC1CCCCN1S(=O)(=O)c1ccc(C(=O)Nc2nnc(-c3ccccc3Cl)o2)cc1 (centres undefined) | 16.0 | 62.6* | -44.3 | nt | ? | -0.3 | 15.9 | nt
CCN1C(=O)/C(=C/C2=Cc3ccccc3OC2C)SC1=S (centres undefined) | 6.8 | 12.0 | -2.8 | -6.6 | -25.8 | -1.9 | nt | nt
